Measured values taken from the supplement of paper PMC10849652.
Targets with a hit are over-represented here; the source holds about 7,900 in all. About 0.6% of all pairs of compound and target were hits.

Legend:
Assay in all cases: log2 fold change, soluble protein after heating vs DMSO (PISA); higher = thermal stabilisation; K562 cells, 10 uM, 30 min; active = over 0.2 and 3.5 SD of the protein, either way, in both replicates (recomputed)
[1] = compound: CN1CCN(CCOc2cc(OC3CCOCC3)c3c(Nc4c(Cl)ccc5c4OCO5)ncnc3c2)CC1 [saracatinib]
How it was run: (§1)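 Aliquots of K562 cells (2×10^6 cells/mL) treated with 10 μM compound for 30 min were heated for 3 min over 48°C-58°C. After pooling and extraction in PBS with 0.5% NP-40 at 4°C, soluble protein from a 21,000xg, 90 min spin was quantified by TMTpro 16plex LC-MS/MS with channel sums equalised. Thermal stability is expressed against control samples, from duplicates, as a log2 fold change.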

[2] = compound: CN1CCN(c2nc(C3=C(c4c[nH]c5ccccc45)C(=O)NC3=O)c3ccccc3n2)CC1 [sotrastaurin]
How it was run: as §1

[3] = compound: CN1CC[C@H](c2c(O)cc(O)c3c(=O)cc(-c4ccccc4Cl)oc23)[C@H](O)C1 [alvocidib]
How it was run: as §1

[4] = compound: CN1CCc2c(c3ccccc3n2Cc2ccc(C(=O)NO)cc2)C1 [Tubastatin A]
How it was run: as §1

[5] = compound: CNC(=O)C1=CC=CC=C1NC2=NC(=NC=C2Cl)NC3=C(C=C(C=C3)N4CCOCC4)OC
How it was run: as §1

[6] = compound: CNC(=O)c1ccc(Nc2ncc(C(F)(F)F)c(NCc3nccnc3N(C)S(C)(=O)=O)n2)cc1 [defactinib]
How it was run: as §1

[7] = compound: CNCc1ccc(-c2[nH]c3cc(F)cc4c3c2CCNC4=O)cc1 [rucaparib]
How it was run: as §1

[8] = compound: CNc1nc(-c2ccc3c(N)n[nH]c3c2)cc(N2C[C@@H](C(=O)NC3CCCCC3)CC[C@H]2C)n1
How it was run: as §1

[9] = compound: COC(=O)N[C@@H](C)CNc1nccc(-c2cn(C(C)C)nc2-c2cc(Cl)cc(NS(C)(=O)=O)c2F)n1 [encorafenib]
How it was run: as §1

[10] = compound: COC(=O)[C@H](CCSC)NC(=O)C1=C(C=C(C=C1)NC[C@H](CS)N)C2=CC=CC=C2
How it was run: as §1

[11] = compound: COC1=CC=C(C=C1)CN2C=CC3=C2C=C(C=C3)C(=O)NO
How it was run: as §1

[12] = compound: CON(C)C(=O)N1N=C(c2cc(F)ccc2F)S[C@@]1(CCCN)c1ccccc1 [filanesib]
How it was run: as §1

[13] = compound: CO[C@H]1C[C@@H]2CC[C@@H](C)[C@@](O)(O2)C(=O)C(=O)N2CCCC[C@H]2C(=O)O[C@H]([C@H](C)C[C@@H]2CC[C@H](n3cnnn3)[C@H](OC)C2)CC(=O)[C@H](C)/C=C(\C)[C@@H](O)[C@@H](OC)C(=O)[C@H](C)C[C@H](C)/C=C/C=C/C=C/1C [zotarolimus]
How it was run: as §1

[14] = compound: COc1cc(C(=O)O)ccc1NC(=O)[C@@H]1N[C@@H](CC(C)(C)C)[C@](C#N)(c2ccc(Cl)cc2F)[C@H]1c1cccc(Cl)c1F [idasanutlin]
How it was run: as §1

[15] = compound: COc1cc(Nc2ncc3c(n2)-c2ccc(Cl)cc2C(c2c(F)cccc2OC)=NC3)ccc1C(=O)O [alisertib]
How it was run: as §1

[16] = compound: COc1cc2nc(-c3cc(F)ccc3O)nc(N[C@@H]3CNC[C@H]3C(C)(C)O)c2cc1OC
How it was run: as §1

[17] = compound: COc1cc2ncnc(Nc3ccc(F)c(Cl)c3)c2cc1OCCCN1CCOCC1 [gefitinib]
How it was run: as §1

[18] = compound: COc1cccc2cc(-c3nc([C@H]4CC[C@H](C(=O)O)CC4)n4ncnc(N)c34)[nH]c12
How it was run: as §1

[19] = compound: CS(=O)(=O)CCNCc1ccc(-c2ccc3ncnc(Nc4ccc(OCc5cccc(F)c5)c(Cl)c4)c3c2)o1 [lapatinib]
How it was run: as §1

[20] = compound: CS(=O)(=O)N1CCN(Cc2cc3nc(-c4cccc5[nH]ncc45)nc(N4CCOCC4)c3s2)CC1 [pictilisib]
How it was run: as §1

Measured: log2 fold change

TNPO1 (UniProt Q92973)
inactive: [1] 0.034 | [2] -0.062 | [3] -0.141 | [4] -0.064 | [5] -0.013 | [6] -0.123 | [7] -0.04 | [8] 0.009 | [9] 0.029 | [10] 0.006 | [11] -0.008 | [12] -0.096 | [13] 0.012 | [14] -0.023 | [15] -0.074 | [16] -0.156 | [17] -0.001 | [18] -0.012 | [19] -0.005 | [20] -0.02

TXNL1 (UniProt O43396)
Sequence of UniProt O43396 (O43396 whole entry, looked up): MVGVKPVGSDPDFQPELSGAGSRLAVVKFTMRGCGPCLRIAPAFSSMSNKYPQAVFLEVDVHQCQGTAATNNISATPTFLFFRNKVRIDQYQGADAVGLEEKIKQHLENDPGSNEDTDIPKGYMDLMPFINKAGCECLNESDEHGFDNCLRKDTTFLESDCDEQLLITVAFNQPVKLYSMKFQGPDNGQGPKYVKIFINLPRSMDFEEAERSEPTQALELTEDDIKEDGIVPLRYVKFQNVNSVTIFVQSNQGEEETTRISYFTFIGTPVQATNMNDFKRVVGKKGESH
inactive: [1] -0.008 | [2] -0.068 | [3] -0.1 | [4] 0.215 | [5] 0.034 | [6] -0.085 | [7] 0.019 | [8] 0.024 | [9] 0.062 | [10] -0.045 | [11] 0.169 | [12] 0.075 | [13] 0.047 | [14] -0.003 | [15] -0.005 | [16] 0.084 | [17] 0.05 | [18] -0.001 | [19] 0.006 | [20] 0.017

XRCC6 (UniProt P12956)
active: [6] -0.264
inactive: [1] -0.013 | [2] -0.114 | [3] -0.187 | [4] 0.099 | [5] -0.047 | [7] -0.007 | [8] -0.015 | [9] 0.048 | [10] -0.041 | [11] 0.006 | [12] -0.021 | [13] 0.058 | [14] -0.059 | [15] -0.014 | [16] -0.097 | [17] -0.01 | [18] -0.008 | [19] 0.013 | [20] -0.024

TRIM28 (UniProt Q13263)
inactive: [1] 0.008 | [2] -0.064 | [3] -0.128 | [4] 0.048 | [5] 0.054 | [6] -0.121 | [7] -0.075 | [8] -0.019 | [9] 0.047 | [10] -0.032 | [11] 0.015 | [12] -0.017 | [13] 0.046 | [14] -0.031 | [15] -0.087 | [16] 0.003 | [17] 0.002 | [18] -0.03 | [19] -0.005 | [20] 0.033

VRK1 (UniProt Q99986)
inactive: [1] -0.057 | [2] 0.152 | [3] 0.285 | [4] 0.07 | [5] 0.05 | [6] -0.041 | [7] 0.048 | [8] 0.108 | [9] 0.043 | [10] -0.04 | [11] 0.098 | [12] -0.07 | [13] -0.123 | [14] -0.119 | [15] 0.06 | [16] 0.316 | [17] -0.018 | [18] -0.003 | [19] -0.059 | [20] 0.086

TNPO2 (UniProt O14787)
Sequence of UniProt O14787 (O14787 whole entry, looked up): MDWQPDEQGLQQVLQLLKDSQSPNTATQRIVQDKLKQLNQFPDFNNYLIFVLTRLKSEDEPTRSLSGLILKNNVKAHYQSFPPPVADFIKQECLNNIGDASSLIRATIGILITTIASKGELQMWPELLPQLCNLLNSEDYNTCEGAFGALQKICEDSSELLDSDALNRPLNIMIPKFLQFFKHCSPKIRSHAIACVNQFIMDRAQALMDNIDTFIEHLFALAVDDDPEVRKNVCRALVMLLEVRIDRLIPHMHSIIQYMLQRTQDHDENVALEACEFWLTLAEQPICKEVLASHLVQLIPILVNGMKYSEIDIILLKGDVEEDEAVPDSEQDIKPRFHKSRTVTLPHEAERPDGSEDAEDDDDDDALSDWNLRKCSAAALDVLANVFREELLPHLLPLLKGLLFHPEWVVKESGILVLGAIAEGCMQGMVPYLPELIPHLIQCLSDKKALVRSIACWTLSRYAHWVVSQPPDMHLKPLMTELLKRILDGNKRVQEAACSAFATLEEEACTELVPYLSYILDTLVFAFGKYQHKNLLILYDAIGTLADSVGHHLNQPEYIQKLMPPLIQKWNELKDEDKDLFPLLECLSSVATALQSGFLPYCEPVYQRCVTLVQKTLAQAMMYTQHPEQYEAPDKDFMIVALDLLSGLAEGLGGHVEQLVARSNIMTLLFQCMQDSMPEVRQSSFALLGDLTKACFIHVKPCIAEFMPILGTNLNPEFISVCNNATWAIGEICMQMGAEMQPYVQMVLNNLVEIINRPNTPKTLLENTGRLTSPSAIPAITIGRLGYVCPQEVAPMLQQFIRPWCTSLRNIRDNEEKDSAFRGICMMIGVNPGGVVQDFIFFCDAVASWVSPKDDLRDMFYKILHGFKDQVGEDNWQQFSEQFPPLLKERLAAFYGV
inactive: [1] 0.066 | [2] -0.055 | [3] -0.188 | [4] 0.03 | [5] 0.013 | [6] -0.188 | [7] -0.051 | [8] 0.054 | [9] 0.133 | [10] -0.079 | [11] -0.022 | [12] -0.005 | [13] 0.065 | [14] -0.194 | [15] -0.071 | [16] -0.069 | [17] 0.027 | [18] -0.038 | [19] -0.048 | [20] -0.076

TRAPPC11 (UniProt Q7Z392)
inactive: [1] -0.043 | [2] -0.041 | [3] -0.085 | [4] 0 | [5] -0.028 | [6] -0.075 | [7] 0.051 | [8] -0.027 | [9] 0.035 | [10] -0.031 | [11] 0.015 | [12] -0.018 | [13] 0.024 | [14] -0.039 | [15] -0.052 | [16] -0.03 | [17] -0.012 | [18] -0.019 | [19] -0.014 | [20] 0.042

WDR62 isoform 4 (UniProt O43379)
inactive: [1] -0.025 | [2] 0.037 | [3] -0.074 | [4] 0.027 | [5] -0.165 | [6] -0.06 | [7] -0.035 | [8] 0.017 | [9] 0.015 | [10] 0.014 | [11] -0.036 | [12] 0.016 | [13] 0.028 | [14] 0.02 | [15] -0.024 | [16] -0.026 | [17] 0.049 | [18] 0.046 | [19] 0.054 | [20] 0.015

TRIM5 (UniProt Q9C035)
Sequence of UniProt Q9C035 (Q9C035 whole entry, looked up): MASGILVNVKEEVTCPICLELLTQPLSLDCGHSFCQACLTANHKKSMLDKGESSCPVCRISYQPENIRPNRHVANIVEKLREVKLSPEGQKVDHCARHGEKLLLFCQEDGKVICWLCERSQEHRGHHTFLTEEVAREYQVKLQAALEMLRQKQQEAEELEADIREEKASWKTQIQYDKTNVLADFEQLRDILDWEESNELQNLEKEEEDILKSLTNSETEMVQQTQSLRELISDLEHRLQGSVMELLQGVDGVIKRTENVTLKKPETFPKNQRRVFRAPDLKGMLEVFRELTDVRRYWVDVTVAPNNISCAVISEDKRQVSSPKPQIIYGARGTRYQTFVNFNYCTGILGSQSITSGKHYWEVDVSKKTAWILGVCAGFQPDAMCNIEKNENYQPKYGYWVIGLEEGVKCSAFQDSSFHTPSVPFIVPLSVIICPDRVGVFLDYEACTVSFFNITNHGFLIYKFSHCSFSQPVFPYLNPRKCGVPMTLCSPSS
inactive: [1] -0.429 | [2] 0.103 | [3] -0.048 | [4] -0.102 | [5] -0.093 | [6] -0.108 | [8] -0.017 | [10] 0.019 | [12] 0.121 | [13] -0.066 | [14] -0.086

VPS52 (UniProt Q8N1B4)
inactive: [1] -0.012 | [2] -0.107 | [3] -0.061 | [4] 0.074 | [5] -0.047 | [6] -0.031 | [7] 0.121 | [8] -0.01 | [9] 0.02 | [10] -0.072 | [11] -0.003 | [12] 0.017 | [13] 0.044 | [14] 0.088 | [15] -0.069 | [16] 0.058 | [17] 0.014 | [18] -0.022 | [19] -0.043 | [20] -0.02

TSPAN13 (UniProt O95857)
inactive: [1] -0.055 | [2] 0.044 | [3] -0.305 | [4] -0.11 | [5] 0.054 | [6] -0.104 | [8] -0.029 | [10] -0.291 | [12] -0.041 | [13] 0.022 | [15] -0.164 | [16] -0.013 | [17] 0.047 | [18] -0.064 | [19] -0.053 | [20] 0.053

UNC119B (UniProt A6NIH7)
Sequence of UniProt A6NIH7 (A6NIH7 whole entry, looked up): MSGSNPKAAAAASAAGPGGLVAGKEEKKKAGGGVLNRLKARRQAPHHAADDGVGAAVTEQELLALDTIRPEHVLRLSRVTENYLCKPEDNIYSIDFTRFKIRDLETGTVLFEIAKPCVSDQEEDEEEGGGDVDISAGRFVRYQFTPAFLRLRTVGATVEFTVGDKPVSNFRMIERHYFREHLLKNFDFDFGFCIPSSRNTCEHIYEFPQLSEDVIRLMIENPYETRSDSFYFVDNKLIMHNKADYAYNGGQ
inactive: [1] -0.076 | [2] 0.013 | [3] -0.206 | [4] 0.124 | [5] -0.031 | [6] -0.064 | [7] 0.133 | [8] 0.316 | [9] 0.026 | [10] -0.048 | [11] -0.232 | [12] 0.059 | [13] 0.074 | [14] -0.034 | [15] -0.185 | [16] 0.069 | [17] 0.116 | [18] -0.002 | [19] 0.06 | [20] 0.092

WNK1 isoform 7 (UniProt Q9H4A3)
Sequence of UniProt Q9H4A3 (Q9H4A3 whole entry, looked up): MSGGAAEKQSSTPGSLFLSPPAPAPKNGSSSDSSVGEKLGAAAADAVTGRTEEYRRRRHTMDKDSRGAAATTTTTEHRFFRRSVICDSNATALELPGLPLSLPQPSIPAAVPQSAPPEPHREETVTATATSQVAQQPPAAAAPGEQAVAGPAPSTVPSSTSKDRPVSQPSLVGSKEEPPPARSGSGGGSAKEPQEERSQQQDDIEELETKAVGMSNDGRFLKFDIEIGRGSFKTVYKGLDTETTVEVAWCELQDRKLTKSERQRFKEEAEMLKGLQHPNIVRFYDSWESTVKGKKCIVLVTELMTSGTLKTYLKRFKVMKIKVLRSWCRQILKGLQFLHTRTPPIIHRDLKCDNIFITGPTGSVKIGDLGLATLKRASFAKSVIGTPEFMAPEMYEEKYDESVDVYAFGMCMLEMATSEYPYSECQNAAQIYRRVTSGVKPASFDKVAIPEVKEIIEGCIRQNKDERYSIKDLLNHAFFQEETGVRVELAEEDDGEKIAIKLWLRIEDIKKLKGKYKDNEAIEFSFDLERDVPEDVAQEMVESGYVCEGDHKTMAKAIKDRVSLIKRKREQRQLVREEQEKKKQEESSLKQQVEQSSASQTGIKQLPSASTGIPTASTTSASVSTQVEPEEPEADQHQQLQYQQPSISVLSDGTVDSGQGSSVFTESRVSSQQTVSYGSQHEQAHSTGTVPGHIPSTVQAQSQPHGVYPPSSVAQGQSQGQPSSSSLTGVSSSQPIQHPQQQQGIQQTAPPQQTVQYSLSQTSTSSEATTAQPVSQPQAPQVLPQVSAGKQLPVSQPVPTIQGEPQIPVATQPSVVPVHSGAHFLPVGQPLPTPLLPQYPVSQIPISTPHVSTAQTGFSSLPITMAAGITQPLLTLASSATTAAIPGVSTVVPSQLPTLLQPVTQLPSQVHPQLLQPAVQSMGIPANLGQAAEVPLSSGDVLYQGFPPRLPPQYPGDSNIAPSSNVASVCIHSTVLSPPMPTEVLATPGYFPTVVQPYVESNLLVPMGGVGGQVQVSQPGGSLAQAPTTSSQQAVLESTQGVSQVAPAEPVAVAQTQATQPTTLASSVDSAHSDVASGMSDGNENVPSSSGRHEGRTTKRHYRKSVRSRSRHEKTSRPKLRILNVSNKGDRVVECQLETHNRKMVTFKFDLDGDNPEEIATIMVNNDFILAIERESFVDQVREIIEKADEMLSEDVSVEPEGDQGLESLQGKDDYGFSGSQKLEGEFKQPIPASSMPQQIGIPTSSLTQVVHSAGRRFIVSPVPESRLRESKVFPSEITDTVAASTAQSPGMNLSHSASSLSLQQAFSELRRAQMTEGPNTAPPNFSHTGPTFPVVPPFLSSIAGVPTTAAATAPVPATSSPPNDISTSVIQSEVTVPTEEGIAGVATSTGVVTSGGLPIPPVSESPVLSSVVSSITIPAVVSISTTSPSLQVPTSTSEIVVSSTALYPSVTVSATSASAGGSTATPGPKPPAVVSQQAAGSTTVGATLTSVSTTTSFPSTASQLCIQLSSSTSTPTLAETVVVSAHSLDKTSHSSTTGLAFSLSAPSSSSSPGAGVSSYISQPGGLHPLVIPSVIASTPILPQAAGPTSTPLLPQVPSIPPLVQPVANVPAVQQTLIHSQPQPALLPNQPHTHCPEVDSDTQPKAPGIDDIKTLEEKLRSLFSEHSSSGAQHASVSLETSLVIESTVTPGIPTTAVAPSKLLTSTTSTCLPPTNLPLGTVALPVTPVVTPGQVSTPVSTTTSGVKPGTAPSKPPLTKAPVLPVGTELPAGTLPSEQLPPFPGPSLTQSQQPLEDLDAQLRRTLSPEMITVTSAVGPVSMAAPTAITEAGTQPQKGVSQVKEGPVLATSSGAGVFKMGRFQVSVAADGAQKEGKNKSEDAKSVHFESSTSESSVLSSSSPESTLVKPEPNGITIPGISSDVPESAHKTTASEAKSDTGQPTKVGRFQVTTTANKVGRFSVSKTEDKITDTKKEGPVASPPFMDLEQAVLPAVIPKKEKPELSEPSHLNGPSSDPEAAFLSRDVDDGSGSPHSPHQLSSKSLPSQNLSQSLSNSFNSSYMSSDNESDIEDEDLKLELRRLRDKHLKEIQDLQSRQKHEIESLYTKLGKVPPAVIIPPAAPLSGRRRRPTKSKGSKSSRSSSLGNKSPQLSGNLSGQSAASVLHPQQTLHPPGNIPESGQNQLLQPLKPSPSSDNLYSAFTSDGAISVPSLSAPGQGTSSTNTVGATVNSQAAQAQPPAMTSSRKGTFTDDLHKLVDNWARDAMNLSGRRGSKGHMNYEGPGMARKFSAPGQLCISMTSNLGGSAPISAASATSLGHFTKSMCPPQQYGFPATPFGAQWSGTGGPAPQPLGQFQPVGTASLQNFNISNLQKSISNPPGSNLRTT
inactive: [1] 0.022 | [2] 0.003 | [3] -0.007 | [4] -0.005 | [5] -0.047 | [6] 0.003 | [7] 0.013 | [8] -0.035 | [9] 0.012 | [10] 0.006 | [11] -0.034 | [12] -0.003 | [13] -0.006 | [14] -0.026 | [15] -0.026 | [16] 0.082 | [17] 0 | [18] 0.032 | [19] -0.002 | [20] 0

UTP3 (UniProt Q9NQZ2)
Sequence of UniProt Q9NQZ2 (Q9NQZ2 whole entry, looked up): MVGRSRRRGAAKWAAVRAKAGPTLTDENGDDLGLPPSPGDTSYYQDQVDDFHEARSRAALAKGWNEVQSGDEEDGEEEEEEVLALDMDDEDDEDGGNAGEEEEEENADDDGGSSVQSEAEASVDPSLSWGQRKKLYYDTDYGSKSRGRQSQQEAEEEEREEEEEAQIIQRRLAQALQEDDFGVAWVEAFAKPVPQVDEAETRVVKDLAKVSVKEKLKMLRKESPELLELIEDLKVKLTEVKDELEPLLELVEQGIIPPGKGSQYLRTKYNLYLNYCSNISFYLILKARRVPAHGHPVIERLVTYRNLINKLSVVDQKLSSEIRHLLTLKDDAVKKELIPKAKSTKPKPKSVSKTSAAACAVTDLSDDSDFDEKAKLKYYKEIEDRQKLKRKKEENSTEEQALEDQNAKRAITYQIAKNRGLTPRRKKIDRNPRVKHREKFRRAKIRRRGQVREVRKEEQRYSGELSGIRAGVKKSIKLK
inactive: [1] 0.232 | [2] -0.1 | [3] 0.173 | [4] 0.067 | [5] 0.094 | [6] 0.104 | [7] 0.238 | [8] -0.106 | [9] 0.23 | [10] 0.051 | [11] -0.058 | [12] 0.368 | [13] 0.125 | [14] 0.26 | [15] -0.09 | [16] -0.074 | [18] -0.067 | [19] 0.204 | [20] -0.06

TRIM23 (UniProt P36406)
inactive: [1] 0.033 | [2] 0.075 | [3] -0.034 | [4] 0.032 | [5] -0.049 | [6] -0.004 | [7] 0.057 | [8] 0.035 | [9] 0.012 | [10] -0.039 | [11] 0.019 | [12] -0.031 | [13] 0.036 | [15] -0.078 | [17] 0.012 | [18] 0.039 | [20] 0.204

TMEM219 (UniProt Q86XT9)
Sequence of UniProt Q86XT9 (Q86XT9 whole entry, looked up): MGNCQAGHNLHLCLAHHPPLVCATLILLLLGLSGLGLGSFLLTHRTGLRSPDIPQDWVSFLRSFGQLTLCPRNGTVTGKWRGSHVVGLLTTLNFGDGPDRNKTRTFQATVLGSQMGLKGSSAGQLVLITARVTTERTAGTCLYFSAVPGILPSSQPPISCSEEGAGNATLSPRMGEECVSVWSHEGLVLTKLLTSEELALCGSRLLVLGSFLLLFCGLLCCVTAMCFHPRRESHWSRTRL
inactive: [1] 0.261 | [2] 0.03 | [3] -0.12 | [4] -0.059 | [5] -0.016 | [6] -0.185 | [8] 0.176 | [10] -0.093 | [12] -0.065 | [13] -0.181 | [14] -0.017 | [16] -0.011 | [17] -0.029 | [19] 0.058 | [20] -0.277

TUT4 (UniProt Q5TAX3)
inactive: [1] -0.089 | [2] 0.003 | [3] 0.112 | [4] 0.073 | [5] -0.075 | [6] -0.095 | [7] -0.001 | [8] -0.008 | [9] -0.144 | [10] 0.082 | [11] -0.265 | [12] 0.092 | [13] -0.237 | [15] -0.02 | [16] 0.158 | [17] 0.051 | [18] -0.025 | [19] 0.021 | [20] 0.009
